Our source for the Potency and activity, negative = inhibition values is PubChem BioAssay AID504332 (National Center for Advancing Translational Sciences (NCATS), 2011).

Hit rate of the full screen: of about 350,000 compounds, about 31,000 (8.9%) were called active. Where a call stands in place of a potency, no number is given. About 15% were inconclusive and are not listed. This is one part of a sample in which actives are shown more often than they occur. The call rests on the fitted dose curve; in most records, active means well fitted inhibition curve with a large enough effect; inconclusive means small, poorly fitted or top-dose-only effect; inactive means no such curve, though single readings can be large or run the other way.
Potency means the concentration at half of the fitted maximal effect.

In the assay the target is Histone-lysine N-methyltransferase EHMT2 (Homo sapiens) (UniProt Q96KQ7). Kind of assay: qHTS Assay for Inhibitors of Histone Lysine Methyltransferase G9a. Further: nearly all actives have a fitted effect of over 75% in size. The settings on record: G9a H3K9 monomethylation, AlphaScreen, 2 h; series mostly up to 59 µM. In outline: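 G9a (20 nM) was preincubated 15 min with compound, then reacted 2 h at room temperature with 500 nM biotin-H3K9 peptide and 20 µM SAM. Monomethyl-H3K9 detected by AlphaScreen using anti-H3K9me1 antibody.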
Histone-lysine N-methyltransferase EHMT2 (Homo sapiens), sequence (Q96KQ7 913-1193 limits assumed): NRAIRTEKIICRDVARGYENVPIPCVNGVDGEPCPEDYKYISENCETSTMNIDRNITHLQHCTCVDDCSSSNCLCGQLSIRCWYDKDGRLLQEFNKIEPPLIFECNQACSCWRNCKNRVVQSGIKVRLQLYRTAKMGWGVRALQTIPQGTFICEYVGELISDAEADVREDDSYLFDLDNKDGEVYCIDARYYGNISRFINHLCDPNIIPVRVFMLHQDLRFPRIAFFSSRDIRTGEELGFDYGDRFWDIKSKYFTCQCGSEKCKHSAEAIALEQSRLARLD
(In general: Quantitative high-throughput screening tests each substance at several concentrations.)
For `COc1cc(C(=O)Nc2ccc(OCc3cc(=O)n4cc(C)sc4n3)cc2)cc(OC)c1OC`, the Potency entry was “inactive”.
The same measure, in the same setting: the figure for `Cc1ccc(S(=O)(=O)N2CCCC(C(=O)N3CCN(C)CC3)C2)cc1` (centres undefined) is 10 µM (active).
With `CCCCn1c(=S)[nH]c2ncccc2c1=O`, the activity, negative = inhibition is 17.8% [at 2.33 µM] (inactive).
As for `O=C(NCCc1ccc(F)cc1)c1ccc2nccnc2c1`, the activity, negative = inhibition was -12.4% [at 12.7 µM] (inactive).
Same read-out and setting: the figure for `O=C(NCCCN1CCCC1=O)c1cccc(S(=O)(=O)NCc2ccccc2)c1` is -27% [at 102 µM] (inactive).
Take `O=C(CSc1nnc(-c2ccco2)n1CC1CCCO1)c1ccccc1` (centres undefined): the Potency was 50.1 µM (active).
Take `Cc1n[nH]c(=O)c2c(NC(=O)CSc3cc(Cl)ccc3Cl)oc(C)c12`: the activity, negative = inhibition was 18.3% [at 2.33 µM] (inactive).
In the case of `O=c1[nH]c2ccc(S(=O)(=O)N3CCCC3)cc2[nH]1`, the activity, negative = inhibition is 2.56% [at 102 µM] (inactive).
As to `CC(=O)Nc1ccc(S(=O)(=O)Nc2nccc(/C=C/c3ccccc3F)n2)cc1`, the activity, negative = inhibition is -3.27% [at 102 µM] (inactive).
In the case of `CC(O)c1ccc(OCCN(C)c2ccccn2)cc1` (centres undefined), the activity, negative = inhibition is -1.26% [at 2.33 µM] (inactive).
In the case of `O=C(NC1CCCCCCC1)c1cccs1`, the Potency entry is “inactive”.
Consider `CCOc1ccc(N(C)S(=O)(=O)c2cc(-c3cnc(C)o3)ccc2OC)cc1`, for which the Potency result was “inactive”.
Still for that read-out and setting: then `Nc1ncc(CN2CCCC(C(=O)Nc3ccc(-c4ccco4)cc3)C2)cn1` (centres undefined), with 50.1 µM (active).
Take `COc1ccc(N(C(=O)c2cccnc2)S(=O)(=O)c2ccc(OC)c(OC)c2)cc1`: the Potency result was “inactive”.
On the same count and under the same terms, then `CCN(c1ncnc2c1cnn2-c1ccc(C)cc1)C1CCCCC1`, with “inactive”.
The same measure, in the same setting: then `O=C(COc1ccccc1F)NNC(=O)c1ccc(N2CCCCC2)c([N+](=O)[O-])c1`, with “inactive”; and `O=C(Nc1ccccc1)N1CCN(Cc2ccccc2)CC1`, with 2 µM (active); and `O=C(NCCc1ccc(Cl)cc1)c1ccc2nc(CCc3ccccc3)oc2c1`, with “inactive”.
For `COC(=O)c1cc(C(=O)NC(C)C2CC3CCC2C3)cc([N+](=O)[O-])c1` (centres undefined), the Potency result is “inactive”.
Same read-out and setting: the figure for `CCN(CC(=O)Nc1ccc(S(=O)(=O)N2CCCC2)cc1)CC(=O)Nc1cccc(OC)c1` is 31.6 µM (active); for `CCC(=O)N1CCc2cc(CNS(=O)(=O)c3ccc(Br)s3)ccc21` it is “inactive”.
As to `CN1CCN(c2ccc(S(=O)(=O)N3CCCCC3)cc2NC(=O)Cc2ccccc2F)CC1`, the Potency entry is “inactive”.
On the same count and under the same terms, then `COc1ccc(C2C(=O)N(C3CCCCC3)CC(=O)N2Cc2ccccc2Cl)cc1OC` (centres undefined), with “inactive”.
In the case of `CCOc1cccc(-c2nn3c(-c4ccccn4)nnc3s2)c1`, the Potency result was “inactive”.
Still for that read-out and setting: then `COc1cc(CN(C(=O)c2ccccc2Br)c2ccccn2)cc(OC)c1OC`, with “inactive”; and `CN(CCc1ccccn1)C1CCCN(S(=O)(=O)c2ccccc2Cl)C1` (centres undefined), with “inactive”.
Still for that read-out and setting: the figure for `CC(/C=C/c1ccco1)=N/NC(=O)C1COc2ccccc2O1` (centres undefined) is 56.2 µM (active); for `CC(=O)c1ccc(NC(=O)C(C)NCc2ccc(Cl)cc2)cc1` (centres undefined) it is “inactive”; for `CC1(C)Cc2c(C#N)c(SCc3nc4ccccc4[nH]3)nc(N3CCOCC3)c2CO1` it is 39.8 µM (active).
On the same count and under the same terms, the entry for `CCOc1ccc(C(O)Cc2nc3ccccc3n2C)cc1` (centres undefined) is “inactive”; for `COCCNC(=O)CCCN1C(=O)c2ccccc2Sc2ncccc21` it is “inactive”; for `COc1ccc(/C=C2\SC(=S)N(CCC(=O)Nc3cccc(C(=O)O)c3)C2=O)cc1OC` it is “inactive”.
`CCC(=O)Nc1ccc2nc(C)n(Cc3ccccc3Cl)c(=O)c2c1`: the Potency entry is “inactive”.
Still for that read-out and setting: then `CCn1c(CNC(=O)c2ccco2)nnc1SCC(=O)Nc1cccc(F)c1`, with “inactive”; and `COC(=O)c1c(NC(=O)c2cc(=O)c3c(C)cc(C)cc3o2)sc2c1CCCC2`, with “inactive”; and `COc1ccccc1-c1sc2ccccc2c1-c1ccc(C(C)=O)cc1`, with “inactive”.
The same measure, in the same setting: then `Cc1ccc(CNC(=O)CCNS(=O)(=O)c2ccc3c(c2)oc(=O)n3C)cc1`, with “inactive”; and `COc1ccc(NC(=O)C(=O)NCc2ccco2)cc1`, with “inactive”.
The same measure, in the same setting: then `O=C1CC(c2ccccc2)CC(O)=C1C=NCCN1CCOCC1` (centres undefined), with 12.6 µM (active); and `Cc1ccc(NC(=O)c2oc3ccc(S(=O)(=O)N4CCCCC4)cc3c2C)cc1Cl`, with “inactive”.
As to `O=C(Nc1nnc(C2CC2)s1)c1cc(Cl)sc1Cl`, the activity, negative = inhibition was -5.4% [at 102 µM] (inactive).
The same measure, in the same setting: then `CC(CCN1CCN=C1N(C)C)c1ccccc1` (centres undefined), with 11.1% [at 2.33 µM] (inactive).
In the case of `CC(C)NC(=O)CSc1ccccc1C(=O)NCc1ccc2c(c1)OCO2`, the activity, negative = inhibition is 9.25% [at 102 µM] (inactive).
Same read-out and setting: the figure for `Cc1cc(=O)[nH]c(SCc2cc(Cl)ccc2OC(F)F)n1` is -5.52% [at 102 µM] (inactive).
For `Cc1cc(C(=O)OC(C)C(=O)NC2CCCCC2C)c(C)o1` (centres undefined), the activity, negative = inhibition was -2.74% [at 102 µM] (inactive).
Regarding `CCC(=O)c1ccc(OCC(O)CN2C(=O)NC(C)(C)C2=O)cc1` (centres undefined), the Potency result is “inactive”.
Same read-out and setting: the entry for `CCCCOc1ccc(C(=O)N2CC(=O)Nc3ccc(Br)cc3C2c2ccc(F)cc2)cc1` (centres undefined) is “inactive”; for `Cc1ccc(-c2nc(CS(=O)CC(=O)NC3CCCC3)c(C)o2)cc1` (centres undefined) it is 70.8 µM (active).
On the same count and under the same terms, then `Cc1cccc(C(=O)NCc2nnc(SC(C)C(=O)Nc3nnc(C)s3)n2C)c1` (centres undefined), with “inactive”.
On to `CCOC(=O)N1CCN(CCC(=O)Nc2cc(OC)ccc2OC)CC1`, for which the Potency entry is “inactive”.
For `Cc1csc2nc(O)c(C(=O)NCCN3CCOCC3)c(=O)n12`, the Potency entry is “inactive”.
Same read-out and setting: the entry for `COc1ccc(CNC(=O)c2cc3c(=O)[nH]c4ccc(C)cc4c3s2)c(OC)c1` is “inactive”; for `COc1ccccc1-c1cc2nc(C)c(CCC(=O)NC3CCCCC3)c(C)n2n1` it is “inactive”; for `CCOc1ccccc1NC(=O)Cn1c2ncccc2c(=O)n1-c1ccc(C)c(C)c1` it is “inactive”.
Turning to `CC1CCCCC1NC(=O)COC(=O)Cc1ccc(Cl)cc1` (centres undefined), the Potency entry is “inactive”.
On the same count and under the same terms, then `Cc1cccnc1NC(=O)CSc1nnc(COc2ccc(C(C)C)cc2)n1C`, with “inactive”; and `N/C(=N\OC(=O)N1c2ccccc2Sc2ccccc21)c1ccc(Br)cc1`, with 50.1 µM (active).
The same measure, in the same setting: the entry for `Cc1ccc(NC(=O)C(=O)NCC(c2cccnc2)N2CCOCC2)cc1` (centres undefined) is “inactive”; for `COc1cccc(NC(=O)CSc2nnc(-c3cccnc3)o2)c1` it is “inactive”.
On to `CCOc1ccccc1NC(=O)C1CCCN(S(=O)(=O)c2cn(C)cn2)C1` (centres undefined), for which the Potency result is “inactive”.
On the same count and under the same terms, the figure for `COC(=O)c1[nH]c2ccc(Br)cc2c1NC(=O)Oc1ccccc1` is 11.2 µM (active).
For the molecule `COc1ccc(NC(=O)Cn2c(=O)cc(C)c3c(C)nn(-c4cccc(Cl)c4C)c32)cc1OC`, the Potency entry is “inactive”.
With `COc1cccc(-c2n[nH]c3c2C(c2cccc(O)c2)N(C)C3=O)c1` (centres undefined), the Potency result was “inactive”.
Same read-out and setting: then `O=C(c1ccccc1F)N1CCC(c2nc3c(nnn3Cc3cccc(F)c3)c(=O)[nH]2)CC1`, with 1 µM (active); and `C=CCn1c(SCc2cccc(F)c2)nc2cc(C(=O)N3CCC(C(N)=O)CC3)ccc2c1=O`, with “inactive”.
As to `Cc1ccc(C)c(CN2C(=O)c3ccccc3S(=O)c3ccc(C(=O)N4CCOCC4)cc32)c1` (centres undefined), the Potency result is “inactive”.
Same read-out and setting: then `O=c1c2cccnc2n(Cc2cccc(F)c2)c(=O)n1Cc1ccccc1Cl`, with “inactive”; and `O=C(Nc1cc2ccccc2oc1=O)C1CCCCC1`, with “inactive”.
For `COC(=O)[C@]1(C)N[C@H](c2ccc(-c3ccc(Cl)c(Cl)c3)cc2)[C@@H]2C(=O)N(C)C(=O)[C@@H]21`, the activity, negative = inhibition was 12.5% [at 2.33 µM] (inactive).
As for `O=C(O)c1ccc(/C=N/Nc2nc(N3CCCCC3)nc(N3CCCCC3)n2)cc1`, the Potency result was “inactive”.
Same read-out and setting: then `O=C(NCC(c1ccc2c(c1)OCO2)N1CCN(c2ccccc2)CC1)C(=O)Nc1ccccc1F` (centres undefined), with “inactive”.
`COc1ccc(N2CCN(C(=O)CCc3nc(-c4ccc(C)cc4)no3)CC2)cc1`: the Potency is 31.6 µM (active).
Take `COc1cc(Cl)c(S(=O)(=O)n2cnc(C)c2)cc1Cl`: the Potency result was “inactive”.
The same measure, in the same setting: the entry for `Cc1cccc2c(=O)cc(CSc3ccccc3NC(=O)C(C)C)[nH]c12` is “inactive”; for `O=C(CNC(c1ccccc1)c1ccccc1)Nc1ccc(F)cc1` it is “inactive”.
On the same count and under the same terms, then `CCCCn1c(=S)[nH]c2cc(S(=O)(=O)N3CCCCC3)ccc21`, with 1.78 µM (active).
Take `CC(=O)Nc1cccc(NC(=O)c2c(-c3ccccc3)noc2C)c1`: the activity, negative = inhibition was 10.1% [at 12.7 µM] (inactive).
With `CCc1ccc(CN(Cc2ccco2)C(=O)c2ccccc2Cl)cc1`, the Potency entry is “inactive”.
On the same count and under the same terms, then `COc1ccc(/C=N/Nc2ccccc2C(=O)O)cc1`, with 79.4 µM (active).
For the molecule `Cc1ccc(-c2nnc(CN3CCN(C)CC3)o2)cc1`, the activity, negative = inhibition is -1.5% [at 102 µM] (inactive).
Same read-out and setting: then `O=C(O)CCC(=O)NCc1ccc(C(=O)O)cc1`, with -34% [at 102 µM] (inactive).
Turning to `CCC(C)C(=O)Nc1ccccc1N1CCN(c2ccc(F)cc2)CC1` (centres undefined), the Potency result is “inactive”.
Same read-out and setting: then `Cc1cc(C)cc(NC(=O)CCCc2nc(-c3ccccc3Cl)no2)c1`, with “inactive”.
Still for that read-out and setting: then `COc1cc(OC)c(NC(=O)C2CCCN2C(=O)OCc2ccccc2)cc1Cl` (centres undefined), with “inactive”; and `COc1ccc(CCN(C(=O)COc2ccccc2)c2nc(-c3ccccc3)cs2)cc1OC`, with “inactive”; and `Cc1ccc(C)c(NC(=S)NCC(c2cccnc2)N2CCOCC2)c1` (centres undefined), with “inactive”.
Same read-out and setting: then `Cc1ccc(CCN2CC(C(=O)O)CC2=O)cc1` (centres undefined), with “inactive”; and `CCOc1cccc2c1N[C@@H](c1ccc(C(=O)O)cc1)[C@H]1CC=C[C@@H]21`, with 4.47 µM (active); and `Cc1ccccc1C(=O)Nc1cc(C)c(O)c(-c2nc3ccccc3o2)c1`, with “inactive”.
With `Cn1cccc1Cc1nnc(SCC(=O)NCCc2ccccc2)n1-c1ccc(F)cc1`, the Potency is 56.2 µM (active).
Still for that read-out and setting: the entry for `CC(CCc1ccccc1)NC(=O)COC(=O)c1ccc(F)cc1` (centres undefined) is “inactive”.
The same measure, in the same setting: then `Cc1c(CNC2CCCCC2)c(C(=O)O)c(C)n1Cc1cccc(Cl)c1`, with “inactive”; and `Cc1ccc2ncc(C(=O)Nc3ccc(OC(F)(F)F)cc3)c(=O)n2c1`, with “inactive”.
On to `O=C(/C=C/c1ccccc1[N+](=O)[O-])NCC1CCCO1` (centres undefined), for which the Potency entry was “inactive”.
